Screening results: PubChem BioAssay, National Center for Advancing Translational Sciences (NCATS)
B2AR arrestin = qHTS assay of beta-arrestin-biased ligands of beta2-adrenergic receptor | Beta-2 adrenergic receptor (Homo sapiens), P07550 | beta-arrestin recruitment to beta2AR, cell-based reporter | Potency, µM (highest dose often 46.1 µM), inactives show top-dose activation, actives largely listed as activators | hit rate 0.02% among 330,000 | AID 492947, 2010;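 also: potency is read from the fitted curve at half-maximal effect; 0% = DMSO controls and full agonism = EC100 isoproterenol or metaproterenol; nearly all actives have a fitted effect of over 65% in size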
Integrin act MD = qHTS for Activators of Integrin-Mediated Alleviation for Muscular Dystrophy; alpha7betagal myoblasts, beta-gal FDG fluorescence, 48 h; Potency, µM (doses to about 38.3 µM), inactives show top-dose activation, most hits filed as activators; hit rate 0.064% among 350,000;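 also: potency is read from the fitted curve at half-maximal effect; 100% = response of the positive control SU9516; nearly all actives have a fitted effect of over 60% in size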
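Alpha7betagal+/- myoblasts (passage 13) were plated 16-24 hr, then exposed to compounds (1:260 dilution of DMSO stock) for 48 hours at 37C. After MPER lysis, β-galactosidase reporter activity was read as FDG fluorescence (ex 480/em 540) after 30 minutes.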
D3 ag = qHTS of D3 Dopamine Receptor Agonist: qHTS; D(3) dopamine receptor (Homo sapiens), P35462; hit rate 0.58% among 410,000; AID 652048, 2013; D3R DiscoveRx beta-arrestin cells, luminescence, 90 min; max activation, %; in the data active = max activation above about 30%; also: 0% is about no effect
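Agonist-mode cell screen: cells plated at 1500/well and incubated overnight at 37 °C, then exposed to library compounds for 90 min at 37 °C. Detection reagent was added for 30–60 min at room temperature, and luminescence was read.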
mIDH1 inhibitor = qHTS for Inhibitors of mutant isocitrate dehydrogenase 1 (IDH1): qHTS. hit rate 0.093% among 390,000. Isocitrate dehydrogenase [NADP] cytoplasmic (Homo sapiens), O75874. IDH1-R132H enzyme, NADPH consumption, diaphorase/resazurin fluorescence. Potency, µM (highest dose often 76.6 µM), inactives show at the top dose activity change, negative = inhibition, most hits filed as inhibitors. AID 602179, 2012; also: potency is read from the fitted curve at half-maximal effect; % is scaled to controls: 0 for no effect and ±100 for the full control effect; nearly all actives have a fitted effect of over 65% in size
Target sequence (O75874 whole entry R132H, stated change not applied): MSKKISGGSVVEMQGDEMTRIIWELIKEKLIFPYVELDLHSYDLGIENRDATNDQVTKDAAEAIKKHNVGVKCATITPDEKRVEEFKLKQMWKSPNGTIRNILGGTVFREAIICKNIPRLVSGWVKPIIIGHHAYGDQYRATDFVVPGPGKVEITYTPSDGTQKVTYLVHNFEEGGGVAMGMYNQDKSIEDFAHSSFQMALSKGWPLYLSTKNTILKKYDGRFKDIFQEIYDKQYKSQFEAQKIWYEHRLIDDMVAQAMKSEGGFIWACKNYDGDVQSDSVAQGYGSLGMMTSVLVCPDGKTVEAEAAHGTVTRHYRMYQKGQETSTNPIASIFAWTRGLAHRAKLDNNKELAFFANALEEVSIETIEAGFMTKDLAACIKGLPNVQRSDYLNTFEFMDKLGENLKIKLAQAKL
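IDH1-R132H (0.5 ug/mL dispensed) in pH 7.5 Tris buffer was preincubated 30 min with compound, then given a substrate mix of 0.016 mM NADPH and 2 mM alpha-KG for 80 min at room temperature; remaining NADPH was read by diaphorase/resazurin fluorescence.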
DRD3 antagonist = qHTS of D3 Dopamine Receptor Antagonist: qHTS. D3R cells, DiscoveRx beta-arrestin luminescence, antagonist mode; active compounds read low. max response, negative = inhibition, %. hit rate 2.5% among 360,000; in the data active = max response below about -50%; inconclusive = no clear call, values can overlap the other calls; also: % is scaled to controls: 0 for no effect and ±100 for the full control effect
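Cells expressing the human receptor were seeded at 1500 cells/well, incubated overnight at 37 degrees C in 5% CO2, then exposed to library compounds with dopamine controls for 90 minutes at 37 degrees C before luminescent detection.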
* = called active by the depositor; [ ] = remark or other dose. Hits are enriched below; roughly 2.9% of the tested compounds scored in any of these assays. Unless noted, calls follow the shape of the dose curve; as a rule, active = well fitted curve in the direction sought with a large enough effect; inconclusive = small, poorly fitted or top-dose-only effect, or another doubt; inactive = no such curve, though single readings can be large; an effect the other way counts as inactive or inconclusive.

How did CCOC(=O)c1c(C)[nH]c(C)c1S(=O)(=O)NCC1CCN(Cc2ccc(C)cc2)CC1 do in these assays?
B2AR arrestin: -1%; Integrin act MD: 12%; D3 ag: -15; mIDH1 inhibitor: -7%; DRD3 antagonist: -54*

How did Cn1c(NCC2CCCCC2)nc2cc(-c3ccsc3)sc2c1=O do in these assays?
D3 ag: 4; DRD3 antagonist: -51*

What do the screens show for `O=C(NCCS(=O)(=O)N1CCN(c2ccccc2)CC1)C(c1ccccc1)c1ccccc1`?
D3 ag: -8; mIDH1 inhibitor: 11%

Results for C[C@H](CSC(=O)c1ccccc1)C(=O)N1C[C@@H](Sc2ccccc2)C[C@H]1C(=O)O ?
D3 ag: 2

What do the screens show for `O=C1CN(C(=O)c2ccc(S(=O)(=O)N3CCCC3)cc2)C(c2ccc(F)cc2)c2cc(F)ccc2N1` (configuration not stated)?
D3 ag: -3; mIDH1 inhibitor: 0%

Results for COc1ccc(-c2cc(C(=O)O)c(C)o2)cc1OC ?
B2AR arrestin: 0%; Integrin act MD: -15%; D3 ag: 1; mIDH1 inhibitor: 6%; DRD3 antagonist: -18

What do the screens show for `COc1ccccc1CNS(=O)(=O)CCNCCc1ccccc1`?
Integrin act MD: 28%; D3 ag: -34; mIDH1 inhibitor: 6%; DRD3 antagonist: -74*

Results for Cc1cccc(CNC(=O)c2ccc(NC(=O)N3CCSc4ccccc43)cc2)c1 ?
D3 ag: -8; mIDH1 inhibitor: -13%

What do the screens show for `CS(=O)(=O)Nc1cccc(C(=O)OCCCOc2ccc(F)cc2)c1`?
B2AR arrestin: 0%; Integrin act MD: -12%; D3 ag: 74*; mIDH1 inhibitor: 1%; DRD3 antagonist: 3

Results for C/C(=N\NC(=O)c1c(-c2ccccc2Cl)noc1C)c1cccc(NC(=O)C(C)C)c1 ?
B2AR arrestin: 0%; Integrin act MD: -17%; D3 ag: -8; mIDH1 inhibitor: -2%; DRD3 antagonist: 18

Results for O=c1[nH]c(CN2CCN(C/C=C/c3ccccc3)CC2)nc2ccccc12 ?
B2AR arrestin: 0%; Integrin act MD: -21%; D3 ag: -46; mIDH1 inhibitor: 2%; DRD3 antagonist: -77*

What do the screens show for `CC1CCCN(C(=O)CSc2nnc3n(C4CCCC4)c(=O)c4ccccc4n23)C1` (configuration not stated)?
B2AR arrestin: -1%; Integrin act MD: -40%[7.66 µM]; D3 ag: 47*; mIDH1 inhibitor: 7%; DRD3 antagonist: 32

Results for COc1ccc(Br)cc1CNC(=O)CCCn1c(=O)c2cccn2c2ccccc21 ?
D3 ag: -6; mIDH1 inhibitor: -13%

What do the screens show for `C=C(CN(C)C)C(=O)c1ccc2c(c1)OCO2`?
Integrin act MD: -54%; D3 ag: -6; mIDH1 inhibitor: 0%; DRD3 antagonist: -54*

Results for CCN1C(=O)[C@H]2[C@@H](c3ccc(-c4ccc(F)cc4)c(OC)c3)N[C@@](C)(C(=O)OC)[C@H]2C1=O ?
B2AR arrestin: 0%; Integrin act MD: -5%; D3 ag: -12; mIDH1 inhibitor: 4%; DRD3 antagonist: -51*

Results for COc1ccc(-c2oc(=O)c3cc(OC)c(OC)cc3c2-c2ccc3c(c2)OCO3)cc1 ?
B2AR arrestin: 0%; Integrin act MD: 8%; D3 ag: 11; mIDH1 inhibitor: 21%; DRD3 antagonist: 13

Results for CCOC(=O)C1CCN(c2ncnc3c2cnn3-c2ccc(OC)cc2)CC1 ?
B2AR arrestin: -5%; Integrin act MD: 5%; D3 ag: 33*; mIDH1 inhibitor: 2%; DRD3 antagonist: 17

Results for Cc1ccc(CN2c3ccccc3S(=O)(=O)c3ccccc32)cc1 ?
D3 ag: -11; mIDH1 inhibitor: -18%

What do the screens show for `O=[N+]([O-])c1ccc(N2CCN(CC3CCCCC3)CC2)cc1`?
B2AR arrestin: 0%; Integrin act MD: -20%; D3 ag: -5; mIDH1 inhibitor: 15%; DRD3 antagonist: -58*

What do the screens show for `Cc1ccc(NC(=S)NNC(=O)c2nn(C)cc2Cl)cc1`?
B2AR arrestin: 0%; Integrin act MD: 2%; D3 ag: -2; mIDH1 inhibitor: 2%; DRD3 antagonist: -54*

How did Nc1ncnc(Sc2ncccn2)c1[N+](=O)[O-] do in these assays?
B2AR arrestin: 0%; Integrin act MD: -63%; D3 ag: -20; mIDH1 inhibitor: 4%; DRD3 antagonist: -84*

How did CCOC(=O)Cc1csc(NC(=O)c2ccc(Br)cc2)n1 do in these assays?
B2AR arrestin: 0%; Integrin act MD: -1%; D3 ag: 10; mIDH1 inhibitor: 2%; DRD3 antagonist: 16

What do the screens show for `CCOc1ccc(C(C)=O)cc1CSC(=N)N`?
B2AR arrestin: 0%; Integrin act MD: -11%; D3 ag: 3; mIDH1 inhibitor: 10%; DRD3 antagonist: 13

Results for COC(=O)CSc1nnc(-c2ccc3c(c2)OCO3)n1C ?
B2AR arrestin: 0%; Integrin act MD: 10%; D3 ag: -3; mIDH1 inhibitor: 15%; DRD3 antagonist: -69*

Results for O=[N+]([O-])c1ccccc1/C=C/CN1CCN(Cc2ccc3c(c2)OCO3)CC1 ?
B2AR arrestin: -1%; Integrin act MD: 42%; D3 ag: -9; mIDH1 inhibitor: 2%; DRD3 antagonist: -79*

What do the screens show for `CCOC(=O)C1CCN(Cc2cnc(Oc3ccc(N)cc3)s2)CC1`?
B2AR arrestin: inconclusive; Integrin act MD: 10%; D3 ag: 1; mIDH1 inhibitor: 11%; DRD3 antagonist: -13

What do the screens show for `C[C@H]1CCC[C@@]2(O[C@@H](CCO)C[C@H](O)[C@H]2O)O1`?
Integrin act MD: -6%; D3 ag: 8; mIDH1 inhibitor: -11%; DRD3 antagonist: -9

Results for C[C@H]1CN([C@@H](C)CO)C(=O)CCCn2cc(nn2)CO[C@@H]1CN(C)S(=O)(=O)c1ccc(Oc2ccccc2)nc1 ?
Integrin act MD: 14%; D3 ag: -2; mIDH1 inhibitor: -4%; DRD3 antagonist: 0

Results for O=C(C=C(O)c1ccc(Cl)cc1)C(=O)NNC(=O)C(O)(c1ccccc1)c1ccccc1 ?
Integrin act MD: -7%; D3 ag: 0; mIDH1 inhibitor: 1%; DRD3 antagonist: -8

What do the screens show for `COc1cc(C(=O)N2CCC(C(=O)Nc3cccc(C(C)=O)c3)CC2)cc(OC)c1OC`?
B2AR arrestin: 0%; Integrin act MD: 11%; D3 ag: 0; mIDH1 inhibitor: 2%; DRD3 antagonist: -53*

Results for COc1cccc(C(=O)NNC(=O)CCN2CCN(c3ccccc3)CC2)c1 ?
B2AR arrestin: 2%; Integrin act MD: 8%; D3 ag: 9; mIDH1 inhibitor: 6%; DRD3 antagonist: inconclusive
